# This is one part of a sample in which hits are shown more often than they occur.
# Glioma ERSR ind: qHTS for Inducers of the Endoplasmic Reticulum Stress Response (ERSR) in Human Glioma: qHTS; actives 0.02% (n = 420,000); U87-MG GRP78 promoter luciferase reporter, 16 h; Potency, µM, without a hit: at the top dose activation, usual class: activators; further: series mostly up to about 76 µM; % of control where 0% means no effect; nearly all actives have a fitted effect of over 35% in size
#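 Stably transfected U87-MG glioma cells carrying a GRP78-based luciferase sensor; 16 h compound incubation. Luminescence end-point read 10 min after Bright-Glo addition at room temperature.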
# ALOX12 inh: Primary qHTS assay for inhibitors of human arachidonate 12S-lipoxygenase (ALOX12): Round 2. actives 1.1% (n = 580,000). Potency, µM (doses to about 108 µM), inactives show at the top dose activity change, negative = inhibition, hits mostly inhibitors. Polyunsaturated fatty acid lipoxygenase ALOX12 (Homo sapiens), P18054. purified 12hLO, xylenol orange hydroperoxide absorbance; further: on the % scale 0 is the no-effect control and ±100 the full control effect
#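 Hydroperoxide product was detected by ferrous iron/xylenol orange as the 573 to 405 nm absorbance ratio. Arachidonic acid at 40 uM (final) was turned over for 30 min at room temperature by 150 nM human 12hLO, pH 7.0 Hepes buffer, after 15 min compound preincubation.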
# Sfp PPTase inh: qHTS Assay for Inhibitors of Bacillus subtilis Sfp phosphopantetheinyl transferase (PPTase). Biochemical Sfp PPTase activity, qHTS. Potency, µM, inactives show largest response in the series, negative = inhibition, hits mostly inhibitors. actives 3.5% (n = 310,000). AID 1490, 2009;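 further: the enzyme is Sfp with the accession as filed and its product quenches rhodamine fluorescence; 0% = enzyme reaction without inhibitor and -100% = no enzyme wells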
#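 Compounds were incubated with enzyme (final 15 nM) for 15 min at room temperature before substrate addition started the reaction. Fluorescence at 525 nm excitation, 598 nm emission was recorded immediately and after 30 minutes.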
# VDR inhibitor: Inhibitors of the vitamin D receptor (VDR): qHTS; Vitamin D3 receptor (Homo sapiens), P11473; VDR-SRC2-3 peptide fluorescence polarization, 2 h; Potency, µM, without a hit: max response, negative = inhibition, actives largely listed as inhibitors; actives 0.93% (n = 400,000); AID 504847, 2011; further: on the % scale 0 is the no-effect control and ±100 the full control effect
# Target sequence (P11473 whole entry, looked up): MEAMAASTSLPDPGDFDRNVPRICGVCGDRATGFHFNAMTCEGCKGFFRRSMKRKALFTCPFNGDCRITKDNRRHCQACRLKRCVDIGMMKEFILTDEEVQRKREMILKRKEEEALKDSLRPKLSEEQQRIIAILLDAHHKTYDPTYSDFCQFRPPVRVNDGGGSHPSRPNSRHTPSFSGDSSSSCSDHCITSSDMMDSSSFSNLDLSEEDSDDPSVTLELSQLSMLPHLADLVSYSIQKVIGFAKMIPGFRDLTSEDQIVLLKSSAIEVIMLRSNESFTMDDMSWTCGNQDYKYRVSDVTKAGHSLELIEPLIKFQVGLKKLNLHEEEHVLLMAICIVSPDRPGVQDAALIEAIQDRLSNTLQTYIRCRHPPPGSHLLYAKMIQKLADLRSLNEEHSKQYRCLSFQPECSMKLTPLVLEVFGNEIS
#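 FP read-out; VDR + SRC2-3 coactivator peptide; 23 nl compound by pintool; 2 h RT incubation; reagents held at 4 deg C, protected from light.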
# G9a block: qHTS Assay for Inhibitors of Histone Lysine Methyltransferase G9a. Histone-lysine N-methyltransferase EHMT2 (Homo sapiens), Q96KQ7. G9a H3K9 monomethylation, AlphaScreen, 2 h. Potency, µM (titrated, usually from 102 µM), for the others: top-dose activity, negative = inhibition, most hits filed as inhibitors. actives 8.8% (n = 350,000). AID 504332, 2011; further: on the % scale 0 is the no-effect control and ±100 the full control effect; nearly all actives have a fitted effect of over 75% in size
#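 AlphaScreen read-out: biotin-H3K9 peptide (500 nM) methylation by 20 nM enzyme with 20 uM SAM, 2 h at room temperature after 15 min compound preincubation; anti-monomethyl H3K9 antibody plus donor/acceptor beads, 10 min dark.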
# * = called active by the depositor; i = inactive; ? = inconclusive; / = not tested or not shown; [ ] = remark or other dose. The call rests on the fitted dose curve; in most records, active means well fitted curve in the direction sought with a large enough effect; inconclusive means small, poorly fitted or top-dose-only effect, or another doubt; inactive means no such curve, though single readings can be large; an effect the other way counts as inactive or inconclusive. Potency means the concentration at half of the fitted maximal effect.
SMILES,Glioma ERSR ind,ALOX12 inh,Sfp PPTase inh,VDR inhibitor,G9a block
c1ccc(-c2nc(-c3ccccn3)nc(-c3ccccn3)n2)nc1,-5%,i,?,1%,47%[59 µM]
O=C(C1=NO[C@@H]2CN(c3ccc(OC(F)(F)F)cc3)C[C@H]12)N1CCOCC1,/,-9%[176 µM],/,/,/
Cc1ccc(-c2ccc(CCC(=O)O)n2-c2ccc(C(=O)O)cc2)cc1,-1%,-13%,56µM*,?,32µM*
CSc1cccc(NC(=S)N2CCC(N(C)C3CCCCC3)CC2)c1,0%,-6%,-17%,-10%,50µM*
Clc1sc(C=Nc2cccc3ccccc23)c(Cl)c1Cl,/,7%,/,/,/
Cn1c(=O)c2c(ncn2CCN(CCO)Cc2ccccc2)n(C)c1=O,-5%,-25%,5%,-5%,40µM*
CCN(CC)S(=O)(=O)c1cccc(C(=O)NC2=NCCS2)c1,-2%,16%,22%,10%,50µM*
COC(=O)C1C2C=CC3(CN(Cc4ccco4)C(=O)C13)O2 (stereo not drawn),-4%,-4%,13µM*,14%,?
Cc1ccc(S(=O)(=O)NCc2ccccn2)c(C)c1C,-1%,?,2%,7%,12%[59 µM]
O=C(Cc1ccccc1)Nc1ccccc1N1CCOCC1,1%,0%,4%,3%,0%[0.0925 µM]
Cc1cccc(C)c1NC(=O)CNC(=O)Cc1nc(-c2ccccc2)oc1C,/,-13%,/,/,/
CCCCNc1ncnc2c1cnn2-c1ccc(Cl)cc1,0%,?,8%,-26%,-2%
CCCCC(CC)C(=O)NCc1cccs1 (stereo not drawn),/,2%,/,/,/
NS(=O)(=O)c1ccc(CCNC(=O)CCCCCNc2nc(=S)[nH]c3ccccc23)cc1,/,-9%,4%,/,50µM*
O=S(=O)(Nc1nc2ccc(S(=O)(=O)N3CCCC3)cc2s1)c1ccc(F)cc1,3%,-22%,-14%,-6%,40µM*
CCC1(CC)NC(=O)N(CC(=O)N2N=C(c3ccc(Cl)cc3)CC2c2ccco2)C1=O (stereo not drawn),-2%,?,-12%,-20%,56µM*
Cc1cc(N2CCN(C)CC2)nc2ccc(NC(=S)N3CCCCC3)cc12,8%,-2%,-21%,-1%,25µM*
CC1=C(C#N)C(=O)NC(=O)/C1=C\c1ccc(-c2ccc(C)cc2[N+](=O)[O-])o1,-2%,11µM*,50µM*,?,18µM*
Cn1nc(C(=O)NCC(c2ccco2)N2CCCC2)c2ccccc2c1=O (stereo not drawn),/,-15%,/,/,/
C=CCc1cc(OC)ccc1OCCOCCN1CCc2ccccc2C1,-8%,?,35µM*,1%,11µM*
CC(=O)Nc1ccc(SCC(=O)N(C)CC(=O)Nc2ccccc2Cl)cc1,-4%,-18%,/,79µM*,/
Cc1cccc(Nc2nc(N)nc(CN3CCN(c4ccc(F)cc4)CC3)n2)c1,-8%,?,11%,27%,45µM*
CCOC(=O)c1[nH]c2ccccc2c1NC(=O)CCC1CCCCC1,/,10%,/,/,/
O=C(c1ccc(N2CCCCC2)c([N+](=O)[O-])c1)N1CCOCC1,-2%,0%,12%,6%,6%[59 µM]
CCn1nc(C(=O)N(C)Cc2ccccc2N2CCCC2)c2ccccc2c1=O,/,-25%,/,/,/
SMILES,Glioma ERSR ind,ALOX12 inh,Sfp PPTase inh,VDR inhibitor,G9a block
COc1cc(Cl)c(C)cc1NC(=O)COC(=O)CCc1nc2ccccc2c(=O)[nH]1,-1%,?,/,19%,13µM*
O=c1cc(CN2CCc3ccccc3C2)nc2sccn12,0%,2%,-7%,-5%,79µM*
Cc1ccc(OCCCN2C(=O)C(=O)c3cccc(C)c32)cc1,3%,?,?,?,?
Cc1nc2ccccc2c2oc(C(=O)N3CCN(C4CCCCC4)CC3)cc12,-2%,23%[57.4 µM],-1%,-6%,15%
c1ccc(-c2nnn(Cc3csc(-c4ccccc4)n3)n2)cc1,/,5%,/,/,/
O=C(Nc1ccc2c(c1)OCCO2)C(=O)c1c[nH]c2ccc(F)cc12,/,-19%,/,/,/
O=C1/C(=C\c2cccs2)SC(=S)N1C1CCS(=O)(=O)C1 (stereo not drawn),-2%,?,-9%,2%,?
Fc1ccccc1CSCCNC(=S)Nc1ccccc1,/,35µM*,/,/,/
